In PubChem BioAssay (Tox21):
Results filed as inconclusive are left out. Unmarked numbers belong to inactive results. Activity calls are given as the source filed them. The call rests on the fitted dose curve; in most records, active means well fitted activation curve with a large enough effect in the repeat runs; inconclusive means weak or mixed curves; inactive means flat fitted curve, though single readings scatter.

Assay: A CellTox Green Cytotoxicity Assay to monitor cytotoxicity in HepG2 cells - 32 hour (AID 1224883); further: nearly all actives have a fitted effect of over 50% in size
Details: CellTox Green fluorescence; series mostly up to 76.8 µM; cytotoxicity increase: at the top concentration
From the text: National Center for Advancing Translational Sciences [NCATS]
NIH Chemical Genomics Center [NCGC]
U.S. Environmental Protection Agency [EPA]
National Institutes of Environmental Health Sciences [NIEHS]
National Toxicology Program [NTP]
Cell-based models are critical for drug discovery. Determining the natural cytotoxic effects resulting from test compounds is an essential research activity. A CellTox Green Cytotoxicity Assay to monitor cytotoxicity in real time of continues cell culture during 40 hours of the compound treatment was used to screen Tox21 10K library compounds in HepG2 cells. CellTox Green Cytotoxicity Assay is a nonlytic, homogeneous, biofluorescent method to measure cytotoxicity in cell culture after experimental manipulation. The assay system uses a proprietary asymmetric cyanine dye that is excluded from viable cells but preferentially stains the dead cell's DNA. […] Viable cells produce no appreciable increases in fluorescence. Therefore, the fluorescence signal produced by the binding interaction with dead cell DNA is proportional to cytotoxicity.
The mixture of HepG2 cell suspension and reagents were dispensed at 600cells/6 ul/well in 1536-well tissue culture treated black solid bottom plates using a Multidrop dispenser. After the assay plates were incubated at a 37 C/5% CO2 incubator for 5 hours, 23 nL of compounds dissolved in DMSO, positive and negative controls was transferred to the assay plate by a pintool work station. The plates were incubated at 37 C for 40 hours. The fluorescence intensity were measured at 0h, 8h, 16h, 24h, 32h and 40h time points using ViewLux plate reader during compound treatment.
On the % scale 0 is the no-effect control and ±100 the full control effect; potency means the concentration at half of the fitted maximal effect.

First: CC(C)(C)CCCCCCOC(=O)c1ccccc1C(=O)OCCCCCCC(C)(C)C
Second: CCCCCCCCCCCSCC(=O)O
The “cytotoxicity increase” value of the first is lower: -8.52% for the first, 0.379% for the second.

Going from O=P(O)(O)Oc1ccccc1 to O=C(O)c1cccc(Oc2ccccc2)c1, the “cytotoxicity increase” value rises from -0.0415% to 2.44%.

First: CC(C)N(C)C
Second: CC(=O)OCCC(C)CC(C)(C)C (stereo not given)
The “cytotoxicity increase” value of the first is higher: 7.99% for the first, -6.57% for the second.

First: O=C(O)CCS
Second: CC(=O)NNC(C)=O
The “cytotoxicity increase” value of the first is lower: -4.58% for the first, 4.21% for the second.

Going from O=C(O)c1ccc(O)cc1O to C=Cc1ccc(OC(C)=O)cc1, the “cytotoxicity increase” value rises from -2.05% to 6.18%.

Compared with O=CNNC=O, COC(=O)CC(C(C)=O)C(=O)OC (stereo not given) is lower in “cytotoxicity increase” value: -4.39% for the first, -13% for the second.

Compared with CNCc1ccc(NC(=O)c2c[nH]c3c2C(=O)CCC3)cc1, COc1cc(OC)c2ccc(=O)oc2c1 is higher in “cytotoxicity increase” value: -6.17% for the first, -6.11% for the second.

Going from CCCCCCCC/C=C\CCCCCCCC(=O)OCCO to Nc1ccn([C@H]2CS[C@@H](CO)O2)c(=O)n1, the “cytotoxicity increase” value falls from 3.71% to -20.7%.

Compared with COc1cc(S(=O)(=O)Nc2ccccc2)c(OC)cc1N, O=[N+]([O-])c1ccc2ncccc2c1 is higher in “cytotoxicity increase” value: 0.461% for the first, 6.12% for the second.

First: COC1CCC=CO1 (stereo not given)
Second: CC1CCc2nccnc21 (stereo not given)
The “cytotoxicity increase” value of the first is higher: 1.32% for the first, -6.36% for the second.

First: CCN(Cc1cccc(S(=O)(=O)O)c1)c1ccc(C(=C2C=CC(=[N+](CC)Cc3cccc(S(=O)(=O)O)c3)C=C2)c2ccccc2S(=O)(=O)[O-])cc1
Second: O=C(O)CCC(=O)c1ccc(-c2ccccc2)cc1
The “cytotoxicity increase” value of the first is lower: -10.1% [at 35.3 µM] for the first, 1.37% [at 35.3 µM] for the second.

Compared with CCCCC[C@H](O)/C=C/[C@H]1[C@H](O)CC(=O)[C@@H]1C/C=C\CCCC(=O)O, CCCCOCCOC(=O)c1cccnc1 is lower in “cytotoxicity increase” value: 7% [at 35.3 µM] for the first, 3.62% [at 35.3 µM] for the second.

Compared with CCN(CC)CC(=O)Nc1c(C)cccc1C(=O)OC, CCOC(=O)N1CCC(Nc2ccc(Cl)cc2N)CC1 is lower in “cytotoxicity increase” value: -7.15% [at 35.3 µM] for the first, -11.1% [at 35.3 µM] for the second.

Going from CNC1CCCN(c2c(F)cc3c(=O)c(C(=O)O)cn(C4CC4)c3c2OC)C1 (stereo not given) to O=C1CC[C@@H](C(=O)O)N1, the “cytotoxicity increase” value rises from -7.03% [at 35.3 µM] to -5.54% [at 35.3 µM].

First: CC(C(=O)O)c1ccc(C(=O)c2cccs2)cc1 (stereo not given)
Second: O=C(O)CN1C(=O)c2cccc3cccc(c23)C1=O
The “cytotoxicity increase” value of the first is higher: -4.67% [at 35.3 µM] for the first, -8% [at 35.3 µM] for the second.

Compared with FC(F)(F)C(F)(F)C(F)(F)C(F)(F)CCI, CC[C@@H](CO)NCCN[C@@H](CC)CO is higher in “cytotoxicity increase” value: -15.1% [at 35.3 µM] for the first, 2.55% [at 35.3 µM] for the second.

Going from COc1cc(NC(C)CCCN)c2ncccc2c1 (stereo not given) to Cc1ccc(N(CC2=NCCN2)c2cccc(O)c2)cc1, the “cytotoxicity increase” value rises from 2.33% [at 35.3 µM] to 9.2% [at 35.3 µM].

With CC(C)c1ccc(C(=O)N=C(N)N)cc1S(C)(=O)=O the “cytotoxicity increase” value was -8.36% [at 35.3 µM].

With COC(=O)Nc1nc2ccc(C(=O)C3CC3)cc2[nH]1 the Potency was 0.952 µM (active).
For CC(C)Cc1ccc(CC(=O)O)cc1, the Potency was 19 µM (active).

Compared with CCCCCCCCCCCCCCN(C)C, CCCCCCCCCCCCCOC(=O)CCSCCC(=O)OCCCCCCCCCCCCC is higher in cytotoxicity increase: -7.28% [at 15.8 µM] for the first, -0.352% [at 15.8 µM] for the second.

In the case of c1ccc2sc(SSc3nc4ccccc4s3)nc2c1, the cytotoxicity increase is reported as 4.1% [at 15.8 µM].
